# Test results taken from paper PMC11006913.
# Positions count from the first letter of the chain named.
# Assays:
# Assay in all cases: PBM; 200 nM protein, PBS
# Details in all cases: dsDNA, one strand shown
# VENTX = target: T1, VENTX (Homo sapiens, UniProt O95231 78-163)
# T1 sequence: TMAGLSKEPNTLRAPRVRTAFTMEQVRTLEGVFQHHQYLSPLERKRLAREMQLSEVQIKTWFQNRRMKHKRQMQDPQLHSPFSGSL
# HOXA7 [1] = target: HOXA7 (Homo sapiens, UniProt P31268 116-202)
# PAX4 [2] = target: T2, PAX4 (Homo sapiens, UniProt O43316 9-242, R200K)
# T2 sequence: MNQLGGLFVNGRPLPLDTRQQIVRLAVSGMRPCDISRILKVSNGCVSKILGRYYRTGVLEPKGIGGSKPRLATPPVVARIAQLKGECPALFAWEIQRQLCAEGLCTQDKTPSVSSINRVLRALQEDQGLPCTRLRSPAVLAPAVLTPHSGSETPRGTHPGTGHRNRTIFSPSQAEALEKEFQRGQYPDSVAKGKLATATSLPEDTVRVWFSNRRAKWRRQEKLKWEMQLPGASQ
# PAX4 [3] = target: T3, PAX4 (Homo sapiens, UniProt O43316 9-242)
# T3 sequence: T2 sequence with K192R
# PAX4 [4] = target: T4, PAX4 (Homo sapiens, UniProt O43316 9-242, F177V)
# T4 sequence: T2 sequence with F169V, K192R
# HOXC10 [5] = target: HOXC10 (Homo sapiens, UniProt Q9NYD6 254-340, K271E)
# PAX4 [6] = target: T5, PAX4 (Homo sapiens, UniProt O43316 9-242, F177Y)
# T5 sequence: T2 sequence with F169Y, K192R
# VAX1 = VAX1 (Homo sapiens, UniProt Q5SQQ9 86-172)
# PAX4 [7] = target: T6, PAX4 (Homo sapiens, UniProt O43316 9-242, R227W)
# T6 sequence: T2 sequence with K192R, R219W
# HOXA2 [8] = target: HOXA2 (Homo sapiens, UniProt O43364 129-215, Y150S)
# HOXA7 [9] = target: HOXA7 (Homo sapiens, UniProt P31268 116-202, W177C)
# HOXA2 [10] = target: HOXA2 (Homo sapiens, UniProt O43364 129-215)
# HOXB9 [11] = target: HOXB9 (Homo sapiens, UniProt P17482 171-250, T197M)
# HOXC9 = HOXC9 (Homo sapiens, UniProt P31274 178-260, K195R)
# HOXB9 [12] = target: HOXB9 (Homo sapiens, UniProt P17482 171-250)
# HOXB9 [13] = target: HOXB9 (Homo sapiens, UniProt P17482 171-250, R186Q)
# HOXC10 [14] = target: HOXC10 (Homo sapiens, UniProt Q9NYD6 254-340)
# HOXC10 (Homo sapiens, UniProt Q9NYD6 254-340), sequence (Q9NYD6 254-340): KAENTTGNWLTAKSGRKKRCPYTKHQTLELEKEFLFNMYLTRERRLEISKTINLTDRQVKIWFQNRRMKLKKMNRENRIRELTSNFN
# HOXC10 (Homo sapiens, UniProt Q9NYD6 254-340, K271E), sequence (Q9NYD6 254-340 K271E): as the sequence (Q9NYD6 254-340) above, with K18E counted along it
# VAX1, sequence (Q5SQQ9 86-172): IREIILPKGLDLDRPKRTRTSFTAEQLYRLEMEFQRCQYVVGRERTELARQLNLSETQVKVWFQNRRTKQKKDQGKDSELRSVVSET
# HOXA2 (Homo sapiens, UniProt O43364 129-215), sequence (O43364 129-215): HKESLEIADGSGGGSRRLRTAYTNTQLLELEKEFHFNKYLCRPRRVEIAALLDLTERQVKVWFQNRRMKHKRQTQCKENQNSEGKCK
# HOXA2 (Homo sapiens, UniProt O43364 129-215, Y150S), sequence (O43364 129-215 Y150S): as the sequence (O43364 129-215) above, with Y22S counted along it
# HOXA7 (Homo sapiens, UniProt P31268 116-202), sequence (P31268 116-202): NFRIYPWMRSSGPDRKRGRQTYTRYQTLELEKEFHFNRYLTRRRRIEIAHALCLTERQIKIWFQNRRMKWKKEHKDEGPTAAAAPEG
# HOXA7 (Homo sapiens, UniProt P31268 116-202, W177C), sequence (P31268 116-202 W177C): as the sequence (P31268 116-202) above, with W62C counted along it
# HOXB9 (Homo sapiens, UniProt P17482 171-250, T197M), sequence (P17482 171-250 T197M): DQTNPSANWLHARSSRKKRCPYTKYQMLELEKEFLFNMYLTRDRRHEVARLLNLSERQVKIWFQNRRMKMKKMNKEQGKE
# HOXB9 (Homo sapiens, UniProt P17482 171-250, R186Q), sequence (P17482 171-250 R186Q): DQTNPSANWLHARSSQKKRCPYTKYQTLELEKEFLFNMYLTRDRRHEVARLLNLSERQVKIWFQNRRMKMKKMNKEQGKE
# HOXB9 (Homo sapiens, UniProt P17482 171-250), sequence (P17482 171-250): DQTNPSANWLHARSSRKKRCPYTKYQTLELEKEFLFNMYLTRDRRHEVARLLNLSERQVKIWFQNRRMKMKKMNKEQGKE
# HOXC9, sequence (P31274 178-260 K195R): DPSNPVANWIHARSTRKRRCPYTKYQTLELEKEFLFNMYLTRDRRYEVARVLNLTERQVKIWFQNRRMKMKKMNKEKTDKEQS
sequence,measurement,setting,value
CCTAATTA,binding signal,VENTX,"13 upbm affinity estimate (log intensity, higher = more binding, comparable within an allelic series)"
same,binding signal,HOXA7 [1],"11.8 upbm affinity estimate (log intensity, higher = more binding, comparable within an allelic series)"
same,binding signal,PAX4 [2],"12.1 upbm affinity estimate (log intensity, higher = more binding, comparable within an allelic series)"
same,binding signal,PAX4 [3],"12.6 upbm affinity estimate (log intensity, higher = more binding, comparable within an allelic series)"
same,binding signal,PAX4 [4],"10.8 upbm affinity estimate (log intensity, higher = more binding, comparable within an allelic series)"
same,binding signal,HOXC10 [5],"11.8 upbm affinity estimate (log intensity, higher = more binding, comparable within an allelic series)"
same,binding signal,PAX4 [6],"11.3 upbm affinity estimate (log intensity, higher = more binding, comparable within an allelic series)"
same,binding signal,VAX1,"13.8 upbm affinity estimate (log intensity, higher = more binding, comparable within an allelic series)"
same,binding signal,PAX4 [7],"11.2 upbm affinity estimate (log intensity, higher = more binding, comparable within an allelic series)"
same,binding signal,HOXA2 [8],"10.8 upbm affinity estimate (log intensity, higher = more binding, comparable within an allelic series)"
same,binding signal,HOXA7 [9],"8.85 upbm affinity estimate (log intensity, higher = more binding, comparable within an allelic series)"
same,binding signal,HOXA2 [10],"13.2 upbm affinity estimate (log intensity, higher = more binding, comparable within an allelic series)"
CCAGGTCC,binding signal,VENTX,"8.06 upbm affinity estimate (log intensity, higher = more binding, comparable within an allelic series)"
same,binding signal,HOXA2 [8],"10.5 upbm affinity estimate (log intensity, higher = more binding, comparable within an allelic series)"
same,binding signal,HOXA2 [10],"7.25 upbm affinity estimate (log intensity, higher = more binding, comparable within an allelic series)"
ACTAATTA,binding signal,HOXB9 [11],"10.1 upbm affinity estimate (log intensity, higher = more binding, comparable within an allelic series)"
same,binding signal,HOXC9,"12.5 upbm affinity estimate (log intensity, higher = more binding, comparable within an allelic series)"
same,binding signal,VENTX,"13.3 upbm affinity estimate (log intensity, higher = more binding, comparable within an allelic series)"
same,binding signal,HOXA7 [1],"12.1 upbm affinity estimate (log intensity, higher = more binding, comparable within an allelic series)"
same,binding signal,PAX4 [2],"12.2 upbm affinity estimate (log intensity, higher = more binding, comparable within an allelic series)"
same,binding signal,PAX4 [3],"12.7 upbm affinity estimate (log intensity, higher = more binding, comparable within an allelic series)"
same,binding signal,PAX4 [4],"10.8 upbm affinity estimate (log intensity, higher = more binding, comparable within an allelic series)"
same,binding signal,HOXC10 [5],"11.9 upbm affinity estimate (log intensity, higher = more binding, comparable within an allelic series)"
same,binding signal,PAX4 [6],"11.4 upbm affinity estimate (log intensity, higher = more binding, comparable within an allelic series)"
same,binding signal,VAX1,"14 upbm affinity estimate (log intensity, higher = more binding, comparable within an allelic series)"
same,binding signal,PAX4 [7],"11.4 upbm affinity estimate (log intensity, higher = more binding, comparable within an allelic series)"
same,binding signal,HOXA2 [8],"11 upbm affinity estimate (log intensity, higher = more binding, comparable within an allelic series)"
same,binding signal,HOXA7 [9],"8.93 upbm affinity estimate (log intensity, higher = more binding, comparable within an allelic series)"
same,binding signal,HOXA2 [10],"13.3 upbm affinity estimate (log intensity, higher = more binding, comparable within an allelic series)"
ACCAATTA,binding signal,HOXB9 [11],"9.73 upbm affinity estimate (log intensity, higher = more binding, comparable within an allelic series)"
same,binding signal,VENTX,"12.8 upbm affinity estimate (log intensity, higher = more binding, comparable within an allelic series)"
same,binding signal,HOXA7 [1],"11.2 upbm affinity estimate (log intensity, higher = more binding, comparable within an allelic series)"
same,binding signal,PAX4 [2],"11.6 upbm affinity estimate (log intensity, higher = more binding, comparable within an allelic series)"
same,binding signal,PAX4 [3],"12.2 upbm affinity estimate (log intensity, higher = more binding, comparable within an allelic series)"
same,binding signal,HOXB9 [12],"11.1 upbm affinity estimate (log intensity, higher = more binding, comparable within an allelic series)"
same,binding signal,PAX4 [4],"10.5 upbm affinity estimate (log intensity, higher = more binding, comparable within an allelic series)"
same,binding signal,PAX4 [6],"10.8 upbm affinity estimate (log intensity, higher = more binding, comparable within an allelic series)"
same,binding signal,VAX1,"12.8 upbm affinity estimate (log intensity, higher = more binding, comparable within an allelic series)"
same,binding signal,HOXB9 [13],"10.9 upbm affinity estimate (log intensity, higher = more binding, comparable within an allelic series)"
same,binding signal,PAX4 [7],"10.8 upbm affinity estimate (log intensity, higher = more binding, comparable within an allelic series)"
same,binding signal,HOXA2 [8],"10.9 upbm affinity estimate (log intensity, higher = more binding, comparable within an allelic series)"
same,binding signal,HOXA7 [9],"8.84 upbm affinity estimate (log intensity, higher = more binding, comparable within an allelic series)"
same,binding signal,HOXA2 [10],"12.1 upbm affinity estimate (log intensity, higher = more binding, comparable within an allelic series)"
CCCCGGCG,binding signal,HOXC10 [14],"9.87 upbm affinity estimate (log intensity, higher = more binding, comparable within an allelic series)"
same,binding signal,HOXC10 [5],"10 upbm affinity estimate (log intensity, higher = more binding, comparable within an allelic series)"
TATTAGAA,binding signal,PAX4 [2],"11 upbm affinity estimate (log intensity, higher = more binding, comparable within an allelic series)"
same,binding signal,PAX4 [3],"11.3 upbm affinity estimate (log intensity, higher = more binding, comparable within an allelic series)"
same,binding signal,PAX4 [4],"10.3 upbm affinity estimate (log intensity, higher = more binding, comparable within an allelic series)"
ACTAATTG,binding signal,VENTX,"12.9 upbm affinity estimate (log intensity, higher = more binding, comparable within an allelic series)"
same,binding signal,PAX4 [2],"11.5 upbm affinity estimate (log intensity, higher = more binding, comparable within an allelic series)"
same,binding signal,PAX4 [3],"12.1 upbm affinity estimate (log intensity, higher = more binding, comparable within an allelic series)"
same,binding signal,PAX4 [4],"10.3 upbm affinity estimate (log intensity, higher = more binding, comparable within an allelic series)"
same,binding signal,PAX4 [6],"10.7 upbm affinity estimate (log intensity, higher = more binding, comparable within an allelic series)"
same,binding signal,VAX1,"13.3 upbm affinity estimate (log intensity, higher = more binding, comparable within an allelic series)"
same,binding signal,PAX4 [7],"10.8 upbm affinity estimate (log intensity, higher = more binding, comparable within an allelic series)"
same,binding signal,HOXA2 [8],"10.8 upbm affinity estimate (log intensity, higher = more binding, comparable within an allelic series)"
same,binding signal,HOXA2 [10],"12.4 upbm affinity estimate (log intensity, higher = more binding, comparable within an allelic series)"
